In the supplement of paper PMC3334620:
In all, about 33,000 sequences were measured (“E-score (-0.5 to 0.5)”: median about -0.013, highest 2% from about 0.3 on). For the sample, the highest values were picked, then their nearest neighbours and some sequences at random.

These sequences were tested against T1, Msn1 (UniProt P22148) (assay: PBM E-score (8-mer binding enrichment) (E-score (-0.5 to 0.5)); higher = stronger / more preferred TF binding). Settings: protein concentration: 200 nM; construct: GST-full length.
T1 sequence: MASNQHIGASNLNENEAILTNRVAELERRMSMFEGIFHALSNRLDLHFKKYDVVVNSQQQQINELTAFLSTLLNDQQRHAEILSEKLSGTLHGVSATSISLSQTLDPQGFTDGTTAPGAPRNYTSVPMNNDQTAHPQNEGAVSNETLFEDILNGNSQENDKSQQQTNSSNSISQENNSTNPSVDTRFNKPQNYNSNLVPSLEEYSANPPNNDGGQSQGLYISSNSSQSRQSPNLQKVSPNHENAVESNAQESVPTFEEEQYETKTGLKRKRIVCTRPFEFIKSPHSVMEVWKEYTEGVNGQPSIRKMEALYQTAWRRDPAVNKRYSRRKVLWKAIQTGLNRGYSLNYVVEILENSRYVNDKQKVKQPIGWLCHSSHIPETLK
Method: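 Universal 'all 10-mer' protein binding microarrays (Agilent AMADID 015681) probed with GST-tagged S. cerevisiae TFs (full-length or DBD) made by in vitro transcription/translation (PURExpress), about 100-200 nM. Bound TF was detected with fluorescent anti-GST. Each ungapped 8-mer (which stands for itself and its reverse complement) is scored by the PBM enrichment score (E-score), a modified Wilcoxon-Mann-Whitney statistic from -0.5 to +0.5, computed with the Universal PBM Analysis Suite. Scale: above 0.35 generally sequence-specific binding.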
With GCGGGTGA the “PBM E-score” value was -0.0547. For CGCGGACC, the “PBM E-score” value was 0.0148. ATTGGACA was tested, and the “PBM E-score” value was 0.445. AATGCGTG was tested, and the “PBM E-score” value was 0.0114. With GCGGGGCA the “PBM E-score” value was -0.147. For AGGTACAG, the “PBM E-score” value was 0.00868. In the case of ACGACACA, the “PBM E-score” value is reported as 0.172. In the case of CCCAGACC, the “PBM E-score” value is reported as -0.348. With AAAGGACG the “PBM E-score” value was 0.032. In the case of ACAAAATC, the “PBM E-score” value is reported as 0.352. In the case of GTGACATA, the “PBM E-score” value is reported as 0.328. For CCATTGTA, the “PBM E-score” value was 0.193. For AACATGTC, the “PBM E-score” value was 0.401. GTGACAAA was tested, and the “PBM E-score” value was 0.423. For AGGTCCAA, the “PBM E-score” value was -0.00743. For ACAGTGCC, the “PBM E-score” value was 0.063. In the case of CACATTTA, the “PBM E-score” value is reported as 0.15. AACCTCGT was tested, and the “PBM E-score” value was -0.0168. In the case of GTGGGATA, the “PBM E-score” value is reported as -0.0948. For ACACGGAA, the “PBM E-score” value was 0.166. With TGCGACAA the “PBM E-score” value was 0.338. In the case of GACATAAA, the “PBM E-score” value is reported as 0.44. With CTTGAGAC the “PBM E-score” value was 0.0475. In the case of ATACTAGA, the “PBM E-score” value is reported as 0.125. For AGGTCCTC, the “PBM E-score” value was -0.119. AAACCGCT was tested, and the “PBM E-score” value was -0.0604. GCAGAGGC was tested, and the “PBM E-score” value was -0.241. AACTAGAA was tested, and the “PBM E-score” value was 0.062. In the case of GACAAGTA, the “PBM E-score” value is reported as 0.369. GCCGACCA was tested, and the “PBM E-score” value was 0.0498. In the case of GGAACCCC, the “PBM E-score” value is reported as -0.334. For ATATGTCG, the “PBM E-score” value was 0.379. With CCAACGGC the “PBM E-score” value was -0.132. GGGGCTGA was tested, and the “PBM E-score” value was -0.148. For CTGTACCC, the “PBM E-score” value was -0.0861. With ATTAAAAA the “PBM E-score” value was 0.327. With AACCACAA the “PBM E-score” value was 0.042. GCAAACCC was tested, and the “PBM E-score” value was -0.225. For GTGTCTTA, the “PBM E-score” value was 0.04. With GCATTTCA the “PBM E-score” value was 0.0826. TGACATCA was tested, and the “PBM E-score” value was 0.257. In the case of GATCCTTA, the “PBM E-score” value is reported as -0.107. For GCTAGACA, the “PBM E-score” value was 0.212. In the case of CCCTCTTC, the “PBM E-score” value is reported as -0.288. In the case of ATATTAAT, the “PBM E-score” value is reported as 0.243. With GAGAAACA the “PBM E-score” value was 0.0761. In the case of CGGCTCTA, the “PBM E-score” value is reported as -0.00727. With ATGACAGA the “PBM E-score” value was 0.137. In the case of GCGATGAC, the “PBM E-score” value is reported as 0.0728. In the case of GGACTTCA, the “PBM E-score” value is reported as 0.0504. In the case of CGACAAAA, the “PBM E-score” value is reported as 0.423. GACAAATC was tested, and the “PBM E-score” value was 0.473. ACATGTAA was tested, and the “PBM E-score” value was 0.255. TCGGGACA was tested, and the “PBM E-score” value was 0.456. In the case of CCCAGGAC, the “PBM E-score” value is reported as 0.0729. In the case of TCAGTTCA, the “PBM E-score” value is reported as -0.039. With GACATTAA the “PBM E-score” value was 0.431. For ATAGGTAC, the “PBM E-score” value was 0.199. For ACTTGGCT, the “PBM E-score” value was -0.176. For CTGACATC, the “PBM E-score” value was 0.143. With ACCGTCTA the “PBM E-score” value was -0.11. GCCGCCTA was tested, and the “PBM E-score” value was -0.173. For AGCCCTCG, the “PBM E-score” value was -0.123. In the case of CTCCGGGA, the “PBM E-score” value is reported as -0.0499. CGGACTGA was tested, and the “PBM E-score” value was 0.0816. With TCCACGGA the “PBM E-score” value was 0.299. In the case of AATGGTTG, the “PBM E-score” value is reported as -0.0125. For CCTGCTTC, the “PBM E-score” value was -0.172. GTTTAGCA was tested, and the “PBM E-score” value was 0.0757. For AATATGCC, the “PBM E-score” value was -0.141. In the case of GAGTTCCC, the “PBM E-score” value is reported as 0.0462. In the case of ATATTTTG, the “PBM E-score” value is reported as 0.176. With CAATGACA the “PBM E-score” value was 0.298. In the case of CTTGTCCC, the “PBM E-score” value is reported as 0.47. With ACATATTA the “PBM E-score” value was 0.351. With ATGTCACC the “PBM E-score” value was 0.303. With GAGACATC the “PBM E-score” value was 0.265. For CTTTGTGC, the “PBM E-score” value was 0.058. ATGTCATC was tested, and the “PBM E-score” value was 0.341. With GTGTCAAA the “PBM E-score” value was 0.096. GCACCCGC was tested, and the “PBM E-score” value was -0.163. For AAGGGACC, the “PBM E-score” value was -0.0619. ATCCAGGA was tested, and the “PBM E-score” value was -0.015. For CTGTGAGA, the “PBM E-score” value was 0.00231. In the case of GAGAAACC, the “PBM E-score” value is reported as -0.0447. For TGCGACCA, the “PBM E-score” value was 0.0994.
